Data reported in PubChem BioAssay.
For some assays here: Entries with a potency or affinity are not part of this list. Calls of active or inactive are those of the source. Unless noted, how the calls were made is not given here.

Tests used:
[1] = antimalarial activity against Dd2 strain (AID 2302;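 active means growth inhibition above 50% at the single 2 µM test dose, taken to imply half-maximal potency below 2 µM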;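 further: 0% = DMSO untreated growth and 100% = chloroquine plus artemisinin killed control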); conditions: P. falciparum Dd2 in RBCs, LDH growth readout, 72 h; at 2 µM; stronger effect = higher value
[2] = human hepatoma cell viability loss – ATP luminescence, cytotoxicity control for P. falciparum antimalarial project, primary screen (AID 2303;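 active means inhibition above 50%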;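 further: 0% = DMSO wells and 100% = digitonin-killed cells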); conditions: HepG2 viability, 24-48 h, at 10 µM, stronger effect = higher value
[3] = molecular target: L-lactate dehydrogenase (Plasmodium falciparum (isolate CDC / Honduras)) (UniProt Q27743); test: PfLDH activity inhibition – cell lysate, 3D7 strain, counter-screen for P. falciparum growth inhibition project (AID 2304);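 further: 0% = vehicle and 100% = reference inhibitor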; conditions: P. falciparum 3D7 crude extract, LDH APAD/NBT absorbance; at 2 µM; stronger effect = higher value
[4] = inhibition of 3D7 malaria parasite growth – strain 3D7 (AID 2306);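 further: 0% = DMSO wells and 100% = chloroquine plus artemisinin control wells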; conditions: P. falciparum 3D7 erythrocytic growth, LDH absorbance, 72 h; at 2 µM; stronger effect = higher value
[5] = molecular target: Calcium-dependent protein kinase 1 (Plasmodium falciparum (isolate 3D7)) (UniProt P62344); test: PfCDPK1 kinase inhibitors, biochemical, TCAMS library (AID 1159585; cut-off not given, nearly all actives have IC50 up to about 0.98 µM;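 further: inhibitors leave more ATP so luminescence rises with inhibition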); conditions: recombinant PfCDPK1, Kinase-Glo ATP depletion luminescence
[6] = molecular target: Plasmodium falciparum protein kinase 6 (PK6, PF3D7_1337100) (UniProt Q8IDW1); test: PfPK6 kinase inhibitors, biochemical, TCAMS library (AID 1159586); conditions: recombinant PfPK6, Kinase-Glo ATP depletion luminescence
[7] = molecular target: Protein kinase 7 (PK7), Plasmodium falciparum 3D7 (PF3D7_0213400) (UniProt Q7YTF7); test: inhibition of Plasmodium PK7 catalytic activity – biochemical, TCAMS antimalarial set, Kinase-Glo luminescence (AID 1159587); conditions: recombinant PfPK7, Kinase-Glo ATP depletion luminescence
[8] = molecular target: Calcium-dependent protein kinase 4 (Plasmodium falciparum (isolate 3D7)) (UniProt Q8IBS5); test: PfCDPK4 kinase inhibitors, biochemical, TCAMS library (AID 1159588; cut-off not given, nearly all actives have IC50 up to about 0.91 µM); conditions: recombinant PfCDPK4, Kinase-Glo ATP depletion luminescence
Chain of Calcium-dependent protein kinase 4 (Plasmodium falciparum (isolate 3D7)) (Q8IBS5 whole entry, looked up): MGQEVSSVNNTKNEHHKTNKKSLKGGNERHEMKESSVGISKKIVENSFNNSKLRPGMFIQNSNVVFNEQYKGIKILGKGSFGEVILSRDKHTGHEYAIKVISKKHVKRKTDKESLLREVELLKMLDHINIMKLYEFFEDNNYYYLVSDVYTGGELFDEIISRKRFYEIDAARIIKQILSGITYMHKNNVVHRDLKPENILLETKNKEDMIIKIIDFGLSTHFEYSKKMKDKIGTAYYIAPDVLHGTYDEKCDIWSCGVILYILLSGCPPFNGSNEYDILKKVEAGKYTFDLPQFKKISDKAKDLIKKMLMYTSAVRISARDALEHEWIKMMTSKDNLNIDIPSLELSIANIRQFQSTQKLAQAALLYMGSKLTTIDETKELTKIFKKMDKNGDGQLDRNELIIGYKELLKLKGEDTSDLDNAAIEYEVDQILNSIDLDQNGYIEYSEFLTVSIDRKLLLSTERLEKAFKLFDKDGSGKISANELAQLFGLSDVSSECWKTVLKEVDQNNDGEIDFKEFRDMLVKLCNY

Chain of L-lactate dehydrogenase (Plasmodium falciparum (isolate CDC / Honduras)) (Q27743 whole entry, looked up): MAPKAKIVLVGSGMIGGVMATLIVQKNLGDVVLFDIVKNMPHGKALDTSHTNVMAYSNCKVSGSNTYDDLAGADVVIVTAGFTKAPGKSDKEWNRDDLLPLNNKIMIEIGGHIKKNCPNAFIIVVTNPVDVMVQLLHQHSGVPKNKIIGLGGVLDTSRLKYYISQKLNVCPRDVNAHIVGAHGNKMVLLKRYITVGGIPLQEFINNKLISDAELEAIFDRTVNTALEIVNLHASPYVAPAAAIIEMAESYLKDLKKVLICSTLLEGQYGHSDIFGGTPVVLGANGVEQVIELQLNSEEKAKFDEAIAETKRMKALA
Chain of Plasmodium falciparum protein kinase 6 (PK6, PF3D7_1337100) (Q8IDW1 1-305): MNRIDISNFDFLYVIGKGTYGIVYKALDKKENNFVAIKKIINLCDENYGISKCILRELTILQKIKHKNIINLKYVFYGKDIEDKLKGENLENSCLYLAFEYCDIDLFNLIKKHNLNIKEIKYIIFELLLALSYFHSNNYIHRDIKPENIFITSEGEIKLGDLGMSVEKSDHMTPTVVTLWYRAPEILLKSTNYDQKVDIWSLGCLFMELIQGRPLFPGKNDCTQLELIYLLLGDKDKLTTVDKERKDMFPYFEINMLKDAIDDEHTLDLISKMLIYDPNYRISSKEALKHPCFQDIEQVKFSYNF
Chain of Protein kinase 7 (PK7), Plasmodium falciparum 3D7 (PF3D7_0213400) (Q7YTF7 1-343): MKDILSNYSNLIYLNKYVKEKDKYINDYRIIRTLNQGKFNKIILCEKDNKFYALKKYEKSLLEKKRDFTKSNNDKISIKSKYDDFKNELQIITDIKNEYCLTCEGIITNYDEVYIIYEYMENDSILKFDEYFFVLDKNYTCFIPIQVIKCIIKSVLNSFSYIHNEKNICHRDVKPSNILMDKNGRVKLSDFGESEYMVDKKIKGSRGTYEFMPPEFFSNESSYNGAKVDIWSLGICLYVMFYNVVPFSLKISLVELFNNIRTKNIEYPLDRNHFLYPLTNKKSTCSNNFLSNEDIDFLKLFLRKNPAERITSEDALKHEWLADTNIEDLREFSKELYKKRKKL
Chain of Calcium-dependent protein kinase 1 (Plasmodium falciparum (isolate 3D7)) (P62344 whole entry, looked up): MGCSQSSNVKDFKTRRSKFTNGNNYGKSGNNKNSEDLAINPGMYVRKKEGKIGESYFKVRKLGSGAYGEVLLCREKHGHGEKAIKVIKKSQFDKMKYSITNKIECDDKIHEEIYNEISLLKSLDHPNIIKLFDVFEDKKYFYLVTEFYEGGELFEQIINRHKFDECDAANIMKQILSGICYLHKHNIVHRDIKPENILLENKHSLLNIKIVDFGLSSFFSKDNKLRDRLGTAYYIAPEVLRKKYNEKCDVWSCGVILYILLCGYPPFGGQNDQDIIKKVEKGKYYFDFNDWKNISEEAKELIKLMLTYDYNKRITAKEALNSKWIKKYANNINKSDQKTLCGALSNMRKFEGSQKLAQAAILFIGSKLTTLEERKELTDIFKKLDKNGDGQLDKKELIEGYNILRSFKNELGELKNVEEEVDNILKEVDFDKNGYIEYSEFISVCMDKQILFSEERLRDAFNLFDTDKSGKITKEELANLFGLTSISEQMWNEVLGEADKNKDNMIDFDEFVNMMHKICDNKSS

O=C(NCC1CCN(Cc2cccc(C(F)(F)F)c2)C1)c1cc(-c2cccc(F)c2)cs1 (configuration not stated)
active: growth inhibition [4] 87%
inactive: growth inhibition [1] 5% | inhibition [2] 19% | inhibition [3] -3% | outcome [5] | outcome [6] | outcome [7] | outcome [8]

CCOc1ccc(CCCON2C(N)=NC(N)=NC2(C)C)cc1
active: growth inhibition [1] 93% | inhibition [2] 65% | growth inhibition [4] 93%
inactive: inhibition [3] 0% | outcome [5] | outcome [6] | outcome [7] | outcome [8]

COc1ccc2nccc([C@@H](O)CN3CCC(NCCNc4ccccn4)CC3)c2c1
inactive: growth inhibition [1] 14% | inhibition [2] 18% | inhibition [3] -4% | outcome [5] | outcome [6] | outcome [7] | outcome [8]
active: growth inhibition [4] 101%

CNCCNCc1cccc(-c2cccc(-c3nc4ccc(F)cc4[nH]3)c2)c1
inactive: growth inhibition [1] 15% | inhibition [2] 20% | inhibition [3] -2% | outcome [5] | outcome [6] | outcome [7] | outcome [8]
active: growth inhibition [4] 98%
